From PubChem BioAssay AID504454 (NMMLSC, 2011)
Hit rate of the full screen: of about 340,000 compounds, about 1,400 (0.41%) were called active. Shown is part of a subset that was picked to be rich in actives. Unmarked numbers belong to inactive results.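 The calls were made as follows: active = response above a set limit, near 3 SD of response in nonfluorescent compounds (cut at about 42% in these data); inactive = the rest.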

molecular target: Beta-2 adrenergic receptor (Homo sapiens) (UniProt P07550); assay: beta2AR agonists driving receptor internalization, primary screen, cell-based, FAP fluorogen, flow cytometry (AID 504454); details: Am2.2-beta2AR cells, hits give high values, concentration not given here
Sequence (P07550 whole entry, looked up): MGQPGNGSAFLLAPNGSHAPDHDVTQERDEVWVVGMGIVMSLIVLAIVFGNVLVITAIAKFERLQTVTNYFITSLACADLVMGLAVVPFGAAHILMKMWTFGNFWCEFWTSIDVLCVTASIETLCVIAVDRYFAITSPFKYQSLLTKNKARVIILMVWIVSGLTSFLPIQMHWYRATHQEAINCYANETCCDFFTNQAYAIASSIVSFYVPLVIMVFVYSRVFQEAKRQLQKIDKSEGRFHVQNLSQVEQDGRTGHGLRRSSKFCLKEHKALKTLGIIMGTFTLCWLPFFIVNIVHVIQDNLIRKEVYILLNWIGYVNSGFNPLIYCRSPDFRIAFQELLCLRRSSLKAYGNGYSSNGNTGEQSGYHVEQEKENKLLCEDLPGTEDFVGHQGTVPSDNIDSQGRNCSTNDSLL

| Compound | response |
| --- | --- |
| Cc1c(Oc2cc(NN3CCCCC3)c([N+](=O)[O-])cc2[N+](=O)[O-])cccc1[N+](=O)[O-] | -2.15% |
| NC(=O)Nc1cccc(C(F)(F)F)c1 | -1.13% |
| CN1CCC[C@@H]1CCO[C@](C)(c1ccccc1)c1ccc(Cl)cc1 | 7.46% |
| O=C1NC(=O)N(CCc2ccc(F)cc2)C(=O)/C1=C/C=C/c1ccccc1 | 18.2% |
| O=C(N/N=C/c1c(O)n(Cc2ccccc2)c(=O)[nH]c1=O)c1ccccc1 | -4.99% |
| O=C(N/N=C/c1c(O)n(C2CC2)c(=S)[nH]c1=O)c1ccccc1 | 88.2% (active) |
| CCN(N=Nc1nonc1OC)c1nonc1OC | -1.92% |
| Cc1ccc(N2C(=O)NC(=O)C(CCc3ccncc3)(Cc3cccc(Cl)c3Cl)C2=O)cc1 (stereo not given) | -11.4% |
| O=C1NC(=O)C(CCc2ccccn2)(Cc2cccc(Cl)c2Cl)C(=O)N1c1ccc(Br)cc1 (stereo not given) | 51.1% (active) |
| O=C(N/N=C/c1c(O)n(C2CC2)c(=S)[nH]c1=O)c1ccccc1Cl | -2.3% |
| CCC(=O)CC(c1ccc([N+](=O)[O-])cc1)c1c(O)c2ccccc2oc1=O (stereo not given) | 8.6% |
| CCCC(C)n1[nH]c(=O)c2c1NC(=O)CSC2c1ccc(OC)c(OC)c1 (stereo not given) | -2.18% |
| Cc1ccc(C(C)C)c(OCC(=O)N2CCN(CC(=O)N3CCOCC3)CC2)c1 | 1.49% |
| C[C@]12CCC3C(CC[C@H]4[C@H](O)[C@H](O)CC[C@]34C)C1CCC2=O (stereo not given in full) | 0.88% |
| CCC(=O)c1ccc(OCC(=O)N2CCN(CC(=O)Nc3ccc(C)cc3)CC2)cc1 | 80.6% (active) |
| COc1ccc(N2C(=O)/C(=C/c3ccco3)C(=O)NC2=S)cc1 | 11.6% |
| CCc1ccc(OCC(=O)N2CCN(CC(=O)Nc3ccccc3Cl)CC2)cc1 | 1.84% |
| Cc1ccc2c(c1)C1CN(C)CCC1N2C(=O)Cn1nnc(-c2ccccc2F)n1 (stereo not given) | 3.52% |
| O=C1NC(=O)N(Cc2ccco2)C(=O)/C1=C\c1ccc(-c2ccc(F)cc2)o1 | 47.3% (active) |
| COc1ccc(C(=O)CC2C(=O)N(C)C(=O)N(C)C2=O)cc1 | 8.45% |
